# Screening results: PubChem BioAssay, National Center for Advancing Translational Sciences (NCATS)
# CBFb RUNX1 block – inhibitors of human CBF-beta and RUNX1 interaction; Potency, µM (doses to about 59.8 µM), actives largely listed as inhibitors; Q01196+Q13951; AlphaScreen CBFb-His/RUNX1-biotin binding, biochemical; 230,000 tested, under 10 active
#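 Inhibition was taken as any reduction in AlphaScreen signal from the CBF-beta–RUNX1 pair (His and biotin tags, 30 nM each), measured after compound (15 min) and bead (90 min) incubations at room temperature.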
# ALDH1A1 inh – inhibitors of human aldehyde dehydrogenase 1A1; Potency, µM (top dose mostly 75.3 µM), usual class: inhibitors; Purified ALDH1A1, NADH fluorescence, propionaldehyde substrate; actives 7.3% (n = 220,000); active means well fitted inhibition curve with a large enough effect, not every such curve was filed as active; inconclusive means small, poorly fitted or top-dose-only effect, or another doubt; inactive means no such curve, though single readings can be large or run the other way
# HttQ103 aggreg – reduces HttQ103-GFP aggregates in PC12 cells | AID 1688 | actives 1.1% (n = 220,000) | Potency, µM (top dose mostly 46.1 µM), usual class: inhibitors | PC12 HttQ103-GFP aggregates, Acumen cytometry, 40 h; further: nearly all actives have a fitted effect of over 60% in size
#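 Inducible Q103 Huntingtin exon 1–GFP PC12 line, 1500 cells/well in phenol red free DMEM with 5% equine and 5% calf serum. Tebufenozide 100 nM induced expression; compounds titrated; aggregates quantified by cytometry.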
# HTT cytoprotect – protects HTT-Q103 PC12 cells, measured by ATP. Potency, µM (top dose mostly 56.4 µM), actives largely listed as activators. AID 1471. PC12 HTT-Q103 induced, cytoprotection, ATP luminescence, 40 h. actives 0.14% (n = 230,000); further: nearly all actives have a fitted effect of over 45% in size
#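 Quantitative HTS on tebufenozide-induced (100 nM) PC12 cells expressing HTTQ103 exon 1–GFP; compounds tested as a concentration series; survival measured via cellular ATP.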
# HPGD block – blocks human HPGD enzyme activity; P15428; purified HPGD, NADH fluorescence kinetic, PGE2 substrate; Potency, µM, usual class: inhibitors; actives 4.3% (n = 150,000); active means well fitted inhibition curve with a large enough effect, not every such curve was filed as active; inconclusive means small, poorly fitted or top-dose-only effect, or another doubt; inactive means no such curve, though single readings can be large or run the other way
# Target sequence (P15428 whole entry, looked up): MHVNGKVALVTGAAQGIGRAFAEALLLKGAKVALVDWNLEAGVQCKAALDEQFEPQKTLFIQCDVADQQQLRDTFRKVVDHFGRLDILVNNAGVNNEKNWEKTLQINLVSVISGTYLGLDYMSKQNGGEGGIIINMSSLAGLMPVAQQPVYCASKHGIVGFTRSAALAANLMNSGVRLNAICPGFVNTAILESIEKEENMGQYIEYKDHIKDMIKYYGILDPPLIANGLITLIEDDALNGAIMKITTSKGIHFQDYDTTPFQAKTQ
#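 NADH formation kinetics: reaction with 30 uM PGE2 and 1 mM NAD+ (final), 20 nM enzyme, Tris-HCl pH 8 with Tween 20, after 15 min compound preincubation at room temperature. Fluorescence change, last versus first of five reads.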
# JMJD2E inh – inhibitors of human JMJD2E histone demethylase; AID 2147; B2RXH2; actives 1.6% (n = 230,000); JMJD2E catalytic domain, FDH-coupled NADH fluorescence (FDH is formaldehyde dehydrogenase); Potency, µM (series often up to 57.1 µM), most hits filed as inhibitors; active means well fitted inhibition curve with a large enough effect, not every such curve was filed as active; inconclusive means small, poorly fitted or top-dose-only effect, or another doubt; inactive means no such curve, though single readings can be large or run the other way; further: nearly all actives have a fitted effect of over 50% in size
# Target sequence (B2RXH2 1-337 limits assumed): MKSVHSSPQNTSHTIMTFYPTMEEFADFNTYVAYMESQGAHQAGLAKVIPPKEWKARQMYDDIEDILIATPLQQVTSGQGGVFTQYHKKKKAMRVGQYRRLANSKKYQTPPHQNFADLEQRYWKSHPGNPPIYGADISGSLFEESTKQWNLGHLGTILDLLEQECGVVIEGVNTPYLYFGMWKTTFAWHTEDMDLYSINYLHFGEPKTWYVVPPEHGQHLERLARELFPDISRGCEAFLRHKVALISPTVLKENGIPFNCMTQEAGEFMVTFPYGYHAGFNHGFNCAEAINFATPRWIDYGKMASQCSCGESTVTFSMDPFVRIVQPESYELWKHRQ
# A number is an active result; i = inactive; ? = inconclusive; nt = no result shown; [ ] = dose if it differs, or a comment. Only some compounds are listed: those with a hit (about 9.8% of all), similar ones and a draw of the others. Unless noted, the call rests on the fitted dose curve; in most records, active means well fitted curve in the direction sought with a large enough effect; inconclusive means small, poorly fitted or top-dose-only effect, or another doubt; inactive means no such curve, though single readings can be large; an effect the other way counts as inactive or inconclusive.
SMILES,CBFb RUNX1 block,ALDH1A1 inh,HttQ103 aggreg,HTT cytoprotect,HPGD block,JMJD2E inh
COc1ccc(C(=O)CSc2nnc(CNC(=O)c3ccc(OC)cc3)n2C)cc1,i,?,i,i,i,i
O=S(=O)(NC1CCc2ccccc21)c1ccc(S(=O)(=O)N2CCCC2)cc1 (stereo not drawn),i,14.1µM,i,i[10 µM],i,i
O=S(=O)(c1ccc(NC(=S)NC2CCCC2)cc1)N1CCCC1,i,14.1µM,i,i[10 µM],nt,i
O=C(CN1CC[n+]2c(-c3cccs3)csc21)c1ccc(-c2ccccc2)cc1,i,i,i,i,nt,i
COc1ccc2c(CC(=O)NCCN3C(=O)S/C(=C\c4cccnc4)C3=O)coc2c1,?,22.4µM,i,i,nt,i
CCCNC(=O)Nc1ccsc1C(=O)OC,i,i,i,nt,nt,i
Cc1ccc(CNC(=O)CSc2ccc(-c3ccco3)nn2)cc1,i,14µM,i,i[10 µM],i,?
C=CCn1c(CSc2nc3ccccc3s2)n[nH]c1=S,i,11µM,i,i,18µM,?
Cn1c(C(=O)N2CCCC(C(=O)NCCCSC3CCCCC3)C2)cc2sccc21 (stereo not drawn),i,1.3µM,i,i,i,i
Cc1ccc(C(=O)O/N=C\c2ccc(N3CCOCC3)c([N+](=O)[O-])c2)cc1,i,2.2µM,i,i,i,i
CC(C)NC(=O)/C(C#N)=C\c1ccc(N(C)C)o1,i,?,i[9.22 µM],i[10 µM],nt,?
CC(C)(C)c1ccc(S(=O)(=O)Nc2ccccn2)cc1,i,32µM,nt,nt,nt,i
O=C(NC1CCCCCCC1)C1CCC(CNc2c(N3CCCC3)c(=O)c2=O)CC1 (stereo not drawn),i,?,i,i[10 µM],4µM,i
O=C1OC(c2ccc(Cl)cc2)/C(=C(/O)c2ccccc2)C1=O (stereo not drawn),i,7.94µM,i,i,i,i
Cc1nc(-c2ccc(Cl)cc2)sc1C1(C)CC(c2cccc([N+](=O)[O-])c2)=NO1 (stereo not drawn),i,nt,i[9.22 µM],i[10 µM],nt,i
O=C(/C=C/N1CCOCC1)c1cc2ccccc2o1,i,18µM,i,i[10 µM],i,i
C=C[C@]1(C)Cc2occ(C)c2C[C@H]1C(=C)C(=O)O,i,11µM,nt,i,i,i
Oc1ccc(/C=N/NC(=S)Nc2cccnc2)c(O)c1O,nt,nt,?,i[10 µM],nt,2.2µM
O=C(Cc1ccccc1)Nc1ccc(N2CCCCC2)cc1,i,i,i,i,nt,i
O=C(Nc1ccc(CN2CCCCC2)cc1)c1ccc2c(c1)OCO2,i,i,i,i,28.2µM,i
CC(C)NCC[C@@H](O)c1cc2ccccc2o1,nt,i[13.5 µM],nt,i[10 µM],i,nt
Cc1cccc(NC(=S)NCCc2c[nH]c3ccccc23)c1,i,i,11µM,i[10 µM],i,i
O=C(/C=C/c1ccccc1)N1CCN(c2c(Cl)cccc2[N+](=O)[O-])CC1,i,?,?,i[10 µM],14µM,i
CCc1ccc(CNc2ccc(O)cc2)cc1,i,7.9µM,i,i,22µM,i
Cc1nc(C(=O)NC2CCOCC2)sc1C1(C)CC(c2cccc([N+](=O)[O-])c2)=NO1 (stereo not drawn),i,nt,i[9.22 µM],i[10 µM],nt,i
SMILES,CBFb RUNX1 block,ALDH1A1 inh,HttQ103 aggreg,HTT cytoprotect,HPGD block,JMJD2E inh
O=Cc1ccccc1OCCOc1ccccc1C=O,i,20µM,35µM,i[10 µM],?,i
Cc1ccccc1C(=O)NC1CCN(CC(=O)NCc2cccs2)CC1,i,i,i,i,nt,i
O=C1c2ccccc2NC2(CCCC2)N1O,i,i,i[1.84 µM],i,20µM,?
O=C1C2C3C=CC(C3)C2C(=O)N1c1ccc(N2CCN(c3ccccn3)CC2)c([N+](=O)[O-])c1 (stereo not drawn),?,?,?,i,nt,i
N#C/C(=C/c1ccc(N2CCOCC2)o1)C(=O)NC1CCCCC1,i,6.3µM,i[9.22 µM],i[10 µM],nt,?
C[C@H](NC(=O)CNC(=O)[C@@H](NC(=O)[C@H](Cc1ccccc1)NC(=O)CNC(=O)CNC(=O)[C@@H](N)Cc1ccccc1)[C@@H](C)O)C(=O)N[C@@H](CCCN=C(N)N)C(=O)N[C@@H](CCCCN)C(=O)N[C@@H](CO)C(=O)N[C@@H](C)C(=O)N[C@@H](CCCN=C(N)N)C(=O)N[C@H](CN)CCCCN,i,i,nt,i,nt,nt
CC(C)Nc1cccnc1N1CCN(C(=O)c2cc3cc(NS(C)(=O)=O)ccc3[nH]2)CC1,nt,nt,i,i,nt,nt
COc1cccc(CN2CCN(C(=O)c3cccs3)CC2)c1OC,i,18µM,i,i,i,i
CCN(CC)c1ccc(/C=N/NC(=O)c2ccc3nc[nH]c3c2)cc1,i,?,i[9.22 µM],i[10 µM],nt,?
COc1ccc(-c2nc(NC(=O)c3cc(C(C)(C)C)nn3C)sc2C)cc1,i,?,?,i,?,?
C(=C\c1ccc2ccccc2n1)/c1ccccc1,?,nt,i[9.22 µM],i[10 µM],nt,?
Oc1c(Cl)cc(Cl)cc1/C=N/c1nccs1,i,14.1µM,i,i,i,?
O=C(CN1CCC(NC(=O)Cc2ccccc2)CC1)Nc1cccc2ccccc12,i,i,i,i,i,i
COc1cccc(C2=NN(C(=O)c3cccs3)C(O)(C(F)(F)F)C2)c1 (stereo not drawn),i,?,i,i[10 µM],nt,i
Cc1ccc(NC2=Nc3ccccc3N3C2=Nc2c(c(C)nn2-c2ccccc2)C3c2ccc(O)c(O)c2)cc1 (stereo not drawn),i,i,i,i,i,28µM
Cc1cc(CNC(=O)Cn2nc(C)c([N+](=O)[O-])c2C)c2ccccc2n1,i,?,i,i,nt,i
COc1cc(C)c2c(c1C=O)Oc1c(c(C)c(O)c3c1C(O)OC3=O)OC2=O (stereo not drawn),?,i,i[9.22 µM],i,20µM,?
Cc1cnc(CNc2cc(-c3ccc(C(=O)N(C)C)cc3)ncn2)cn1,nt,?,nt,i,nt,nt
COc1ccc(NC2=C(Cl)C(=O)N(CCc3ccccc3)C2=O)c(OC)c1,i,?,?,i[10 µM],16µM,i
CC(C)(C)C(=O)Cn1ncc(N2CCCC2)c(Br)c1=O,i,i,i,i,i,i
CN(C)C(=S)Nc1nc2ccccc2s1,i,7.9µM,i[9.22 µM],i[10 µM],nt,i
C=CCn1c(SCC(=O)c2ccc(O)c(O)c2)nnc1-c1ccccc1OC,i,i,i,i,i,10µM
Cc1cnc(C(=O)OCC(=O)c2csc(N3CCCCC3)n2)cn1,i,17.8µM,i,i,?,i
O=C(CN1CCN(C(=O)c2ccco2)CC1)N1CCc2[nH]c3ccccc3c2C1,i,10µM,i[9.22 µM],i[10 µM],nt,i
O=C(CN1CCOCC1)Nc1nc2ccc(F)cc2s1,i,i,i[9.22 µM],i,i,i
SMILES,CBFb RUNX1 block,ALDH1A1 inh,HttQ103 aggreg,HTT cytoprotect,HPGD block,JMJD2E inh
O=P(O)(O)OC1[C@H](O)[C@H](OP(=O)(O)O)C(OP(=O)(O)O)[C@H](OP(=O)(O)O)[C@H]1O (stereo partly drawn),i[2.36 µM],i[2.48 µM],nt,i[1.9 µM],i,nt
CC(/C=N/n1c(-c2cccnc2)n[nH]c1=S)=C\c1ccco1,i,nt,i[9.22 µM],i[10 µM],nt,i
CCCCC1=CC2=C(c3ccco3)C(=O)C(C)(OC(=O)c3ccc(OC)cc3)C(=O)C2=CN1C1CCCCC1 (stereo not drawn),i[13.1 µM],i[13.5 µM],i[9.22 µM],i[10 µM],?,?
Cc1cccc(C(=O)NN2C(=O)C3C(c4ccccc4)C=CC(c4ccccc4)C3C2=O)c1 (stereo not drawn),i,i,i,i,i,i
O=C(CCl)NC1(C(F)(F)F)C(=O)Nc2c1c(=O)[nH]c(=O)n2-c1ccccc1 (stereo not drawn),i,nt,i[9.22 µM],i[10 µM],nt,i
CCOC(=O)[C@H](CCc1ccccc1)N[C@@H](C)C(=O)N1[C@H](C(=O)O)C[C@H]2CCC[C@@H]21,i,i,i,3.16µM,i,i
O=C(NCCC(=O)N1CCOCCOCCOCCOCC1)OCc1ccccc1,i,nt,i[9.22 µM],i[10 µM],nt,i
COc1ccc(NC(=O)Nc2ccccc2F)c(C)c1,i,i,i,i,nt,i
